# Results: PubChem BioAssay AID463173 (ICCB-Longwood Screening Facility, Harvard Medical School, 2010)
# In all, about 52,000 compounds went through this assay and about 4,300 (8.3%) were called active. Many of the other results were omitted from the sample, so actives are more common in it than they were. Values without a mark were called inactive. No stated cut-off is given here; in the data, active means survival mostly below about 52% (no sharp cut-off); inactive means mostly above about 56%.
# Test system: DeltatarO mutant
# Assay: S. aureus survival, RN4220 and DeltatarO strains – OD600, teichoic acid synthesis inhibitors, primary screen (AID 463173)
# Conditions: S. aureus RN4220 wild type/DeltatarO growth, OD600, 18 h, active compounds read low, screened at 18.75 µg/mL (by protocol)
row,Compound,survival
1,O=S(=O)(NCc1ccccc1Cl)c1ccc(-c2cnc(C3CC3)o2)cc1,101%
2,Cc1ccc(N2CC(NC(=O)CCc3ccccc3)CC2=O)cc1C (stereo unspecified),101%
3,CCOc1ccc(CNC(=O)c2ccc(NC(=O)N3CCCCc4ccccc43)cc2)cc1OC,73%
4,Cc1nn2c(C)c(C(=O)NCc3cccc(Br)c3)cnc2c1-c1ccccc1,66%
5,COc1cccc(OCc2nc3ccccc3n2Cc2ccccc2)c1,62%
6,O=C(NCC(c1cccnc1)N1CCc2ccccc21)c1ccccc1Br (stereo unspecified),56%
7,Cc1cc(C)n(-c2nc3ccccc3nc2Nc2ccc(Cl)c(C(=O)OC(C)C)c2)n1,99%
8,COc1ccc(-c2noc(-c3cccnc3NCc3ccco3)n2)cc1,98%
9,CCc1cccc(NC(=O)c2cc3c(=O)[nH]c4ccccc4c3n2C)c1,89%
10,C(=N\N1CCN(c2ccccn2)CC1)/c1ccco1,100%
11,COc1ccc(CCNC(=O)Cn2c(=O)nc(-c3ccccc3)c3cc(Cl)ccc32)cc1OC,94%
12,Cc1ccc(Cc2c(C)nc3nc(SCC(=O)NC(C)c4ccccc4)nn3c2C)cc1 (stereo unspecified),53%
13,COc1ccc(-n2nc(C(=O)Nc3ccccn3)c3c4ccccc4n(C)c3c2=O)cc1,72%
14,CCOc1ccc(NC(=O)c2cnc(Nc3ccccc3OC)c3ccccc23)cc1,50%
15,CC(=O)NC1CCN(C(=O)Nc2ccccc2)CC1,91%
16,Cc1ccc(CCNc2nc3c(S(=O)(=O)c4ccccc4)nnn3c3ccsc23)cc1,62% (active)
17,Cc1ccc(NC(=O)N2CCN(c3nnc(C)c4c(C)n(-c5ccccc5)nc34)CC2)cc1Cl,94%
18,COc1ccc(-c2nc(C)c(CCNC(=O)c3cc(OC)c(OC)c(OC)c3)s2)cc1OC,64%
19,COc1ccc(NC(=O)c2c(NCc3cccc(OC)c3)sc3c2CCCC3)cc1,86%
20,COc1ccc(CNC(=O)c2cc3c(=O)n(Cc4cccnc4)ccc3nc2C)cc1,37% (active)
21,COc1ccc(CCNC(=O)c2ccc3c(c2)sc2nc(-c4ccccc4)cn23)cc1OC,47% (active)
22,O=C(COc1ccccc1)Nc1ccccc1OCc1cc(=O)n2ccccc2n1,78%

row,Compound,survival
1,CCOC(=O)Cn1c(C2CC(=O)N(c3ccc(C)cc3)C2)nc2ccccc21 (stereo unspecified),66%
2,COc1ccc(C(=O)Nc2ccccc2-c2nc3ccccc3s2)c(OC)c1,102%
3,COc1ccccc1N1CCN(C(=O)c2cc(S(=O)(=O)N3CCC(C)CC3)cn2C)CC1,32% (active)
4,CCCCNC(=O)C1CCN(S(=O)(=O)c2cc(Br)cc3c2N(C(=O)CC)CC3)CC1,90%
5,CC1=C(C(=O)Nc2cc(C)ccc2C)C2(CCCCCC2)OC1=O,89%
6,CCc1ccc(NC(=O)N(Cc2cn(CC)c3ccccc23)C2CCCCC2)cc1,-13% (active)
7,CC(C)c1ccc(NS(=O)(=O)c2ccc3[nH]cc(C(=O)NCCc4ccccc4)c(=O)c3c2)cc1,73%
8,COc1cccc(NC(=O)c2oc3ccccc3c2NC(=O)COc2ccccc2C)c1,122%
9,CC(C)c1ccc(NC(=O)C2CCC(CNS(=O)(=O)c3ccc4c(c3)CCCC(=O)N4)CC2)cc1 (stereo unspecified),73%
10,O=C1CC(c2ccccc2)Sc2nc(-c3ccc(F)cc3)nn21 (stereo unspecified),81%
11,CCOc1ccc(NC(=O)c2cnn3c2NC(c2cccc(OC)c2)=CC3c2ccccc2)cc1 (stereo unspecified),49%
12,Cc1cc(C)c(NC(=O)CSc2nc3ccccc3nc2N2CCCCC2)c(C)c1,39% (active)
13,COc1ccc(OCc2nc3ccccc3n2C(C)C)cc1,88%
14,CCOC(=O)c1cnc2c(C(F)(F)F)cccc2c1Cl,82%
15,CCN(CC)S(=O)(=O)c1ccc(-c2nnc(SCC(=O)N3CCCC3)n2CC)cc1,103%
16,Cc1ccc(-n2c(SCC(N)=O)nc3c(oc4ccccc43)c2=O)cc1,69%
17,O=C(Nc1cc2c(cc1C(=O)c1ccc(Br)cc1)OCCO2)c1ccc(Cl)cc1,102%
18,O=C(NC1CC(=O)N(c2cccc(F)c2)C1)c1ccc(S(=O)(=O)N2CCCCC2)cc1 (stereo unspecified),91%
19,CC(C)c1ccc2oc(-c3ccc(Cl)c(NC(=O)Cc4ccccc4)c3)nc2c1,116%
20,CCCn1c(CCC(=O)Nc2cc(OC)cc(OC)c2)nc2cccnc21,78%
21,O=C1CCCCCN1Sc1ccccc1,48% (active)
22,Cc1ccn2c(Nc3ccc4c(c3)OCO4)c(-c3ccc(N(C)C)cc3)nc2c1,101%

row,Compound,survival
1,C#CCOc1ccc(-c2nnc(Nc3ccc(NC(C)=O)cc3)c3ccccc23)cc1,60%
2,COc1cccc(/C=N/n2c(N)nc3ccccc32)c1OC,82%
3,Cc1c(Cl)cccc1NC(=O)c1ccc2c(c1)CCN2S(=O)(=O)c1ccccc1,39% (active)
4,CCCCn1c(SCC(=O)Nc2cccc(OC)c2)nc2c(sc3ccccc32)c1=O,88%
5,CC1=C(C(=O)Nc2ccc(C)cc2C)C(c2cccn2C)n2ncnc2N1 (stereo unspecified),91%
6,Cc1ccc(CN(Cc2ccco2)c2cnc(S(C)(=O)=O)nc2C(=O)Nc2ccc(Br)cc2)o1,105%
7,O=C(c1ccccc1Cl)N(Cc1ccco1)c1ccccn1,55%
8,Cc1ccc(-n2ncc3c(N(CCO)Cc4ccccc4)ncnc32)cc1,8% (active)
9,COc1ccc2nc(NC(=O)c3nc(SCc4cccc(C)c4)ncc3Cl)sc2c1,37% (active)
10,CC(C)c1ccc(Cn2c(COc3ccccc3)nc3ccccc32)cc1,-1% (active)
11,Cc1cccc(C)c1NC(=O)C(C)Sc1n[nH]c(-c2ccncc2)n1 (stereo unspecified),76%
12,COc1ccccc1N1CCN(CC(O)COc2ccc(C)cc2C(C)(C)C)CC1 (stereo unspecified),1% (active)
13,Cc1oc(C(C)(C)C)cc1C(=O)NCCO,77%
14,CN(c1ccc(C(=O)NCC2CCCO2)cc1)S(C)(=O)=O (stereo unspecified),74%
15,CCCN(C(=O)CCc1nc(-c2ccc(OC)cc2)no1)c1ccccc1F,3% (active)
16,COc1ccccc1C(=O)Nc1nnc(SCc2cc(=O)c3cc(Cl)ccc3[nH]2)s1,62%
17,Cc1cc(C)c2c(=O)cc(C(=O)NCc3ccc(S(N)(=O)=O)cc3)oc2c1,117%
18,C=CCNC(=O)C(C)N1CCN(C)CC1 (stereo unspecified),73%
19,Cc1c2cnn(CC(=O)NCc3ccc(Cl)cc3)c(=O)c2c(C)n1Cc1ccc(F)cc1,62%
20,CCOC(=O)C1CCN(C(=O)c2ccc3c(c2)sc2nc(-c4ccc(C)cc4)cn23)CC1,98%
21,CCOc1cc(C(Nc2cc(C)ccn2)c2ccc3cccnc3c2O)ccc1OC (stereo unspecified),146%
22,CCC(=O)N1c2nc(C(C)C)nn2C2(CCCCC2)[C@@H]2CCCC[C@@H]21,81%
